Assays:
Assay in all cases: DAPPL (digital affinity profiling via proximity ligation, sequencing); 10 mM Tris-HCl pH 7.5, 50 mM NaCl, 1 mM DTT, 4% glycerol, room temperature, 30 min; GST-TFs on glutathione beads, 16-mer random dsDNA library, 0.1% formaldehyde crosslink after washing; high values mean tight binding
Conditions in all cases: protein: recombinant; tags: N-terminal GST; dsDNA, one strand shown
[1] = molecular target: T1, FLI1 (Homo sapiens, UniProt Q01543 1-452)
T1 sequence: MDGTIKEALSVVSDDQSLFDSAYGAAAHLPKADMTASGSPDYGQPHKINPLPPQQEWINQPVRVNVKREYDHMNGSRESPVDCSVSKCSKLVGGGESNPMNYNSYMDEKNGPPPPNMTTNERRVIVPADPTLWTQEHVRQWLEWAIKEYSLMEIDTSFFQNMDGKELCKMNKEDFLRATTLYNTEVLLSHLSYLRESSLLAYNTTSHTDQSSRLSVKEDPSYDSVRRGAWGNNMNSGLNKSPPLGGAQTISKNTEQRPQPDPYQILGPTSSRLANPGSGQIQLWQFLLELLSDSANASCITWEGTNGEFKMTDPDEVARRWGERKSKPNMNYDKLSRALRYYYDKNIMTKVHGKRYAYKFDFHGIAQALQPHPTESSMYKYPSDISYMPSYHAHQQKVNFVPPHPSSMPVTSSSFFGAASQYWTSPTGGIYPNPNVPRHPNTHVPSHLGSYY
Summary of the method: (§1)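 Binding signal is given per hexamer as its read frequency for a factor divided by its frequency in the tag-only sample. GST-fused human transcription factors were expressed in yeast, captured on glutathione beads, barcoded with DNA and pooled with that sample, then incubated with 200 nmole of a 16-mer random double-stranded DNA library in Tris/NaCl/DTT/glycerol buffer for 30 min at room temperature. The pools were then washed, crosslinked, proximity-ligated, amplified by PCR and sequenced on an Illumina NextSeq500.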

[2] = molecular target: T2, ELK1 (Homo sapiens, UniProt P19419 1-428)
T2 sequence: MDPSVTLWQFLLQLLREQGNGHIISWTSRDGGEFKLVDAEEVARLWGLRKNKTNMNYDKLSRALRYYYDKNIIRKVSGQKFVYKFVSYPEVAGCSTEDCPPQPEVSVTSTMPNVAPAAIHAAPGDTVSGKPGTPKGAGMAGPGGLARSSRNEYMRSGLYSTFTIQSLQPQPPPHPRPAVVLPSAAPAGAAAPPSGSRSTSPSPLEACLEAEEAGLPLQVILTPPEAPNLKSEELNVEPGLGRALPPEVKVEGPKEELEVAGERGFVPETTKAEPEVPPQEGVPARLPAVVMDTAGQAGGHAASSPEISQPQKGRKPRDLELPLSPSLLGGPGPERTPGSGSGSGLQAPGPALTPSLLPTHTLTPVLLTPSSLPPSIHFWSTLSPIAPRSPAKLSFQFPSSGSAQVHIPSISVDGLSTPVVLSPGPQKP
Summary of the method: as §1

[3] = molecular target: T3, GABPA (Homo sapiens, UniProt Q06546 1-454)
T3 sequence: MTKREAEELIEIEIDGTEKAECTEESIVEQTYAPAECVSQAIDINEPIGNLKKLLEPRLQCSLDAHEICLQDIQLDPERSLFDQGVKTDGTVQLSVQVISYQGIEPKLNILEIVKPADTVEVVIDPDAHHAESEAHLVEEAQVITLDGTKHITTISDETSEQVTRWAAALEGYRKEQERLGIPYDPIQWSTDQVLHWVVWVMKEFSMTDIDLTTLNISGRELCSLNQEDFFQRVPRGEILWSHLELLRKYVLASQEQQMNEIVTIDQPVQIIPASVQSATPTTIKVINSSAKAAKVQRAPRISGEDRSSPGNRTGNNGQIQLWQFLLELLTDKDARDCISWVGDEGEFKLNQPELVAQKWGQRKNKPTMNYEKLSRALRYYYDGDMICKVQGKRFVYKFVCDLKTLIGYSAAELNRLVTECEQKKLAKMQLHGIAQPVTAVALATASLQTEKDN
Summary of the method: as §1

[4] = molecular target: ELF1 (Homo sapiens, UniProt P32519 1-619)
Summary of the method: as §1

[5] = molecular target: T4, EHF (Homo sapiens, UniProt Q9NZC4 1-300)
T4 sequence: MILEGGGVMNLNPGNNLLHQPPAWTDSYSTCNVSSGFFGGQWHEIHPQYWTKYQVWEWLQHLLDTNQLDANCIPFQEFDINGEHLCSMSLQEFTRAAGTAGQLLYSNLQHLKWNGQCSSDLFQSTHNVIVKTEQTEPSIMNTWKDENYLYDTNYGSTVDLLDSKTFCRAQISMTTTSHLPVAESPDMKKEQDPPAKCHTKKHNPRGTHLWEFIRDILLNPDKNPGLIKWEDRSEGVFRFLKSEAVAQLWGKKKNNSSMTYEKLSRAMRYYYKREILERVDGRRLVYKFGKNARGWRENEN
Summary of the method: as §1

[6] = molecular target: T5, FEV (Homo sapiens, UniProt Q99581 1-238)
T5 sequence: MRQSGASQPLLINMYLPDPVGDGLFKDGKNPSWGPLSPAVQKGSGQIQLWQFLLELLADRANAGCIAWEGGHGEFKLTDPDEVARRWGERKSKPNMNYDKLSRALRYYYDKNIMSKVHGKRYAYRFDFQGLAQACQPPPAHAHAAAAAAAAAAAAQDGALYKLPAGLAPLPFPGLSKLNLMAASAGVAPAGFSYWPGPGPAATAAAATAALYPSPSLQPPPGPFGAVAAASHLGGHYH
Summary of the method: as §1

[7] = molecular target: ETV5 (Homo sapiens, UniProt P41161 1-510)
Summary of the method: as §1

[8] = molecular target: T6, SPIC (Homo sapiens, UniProt Q8N5J4 1-248)
T6 sequence: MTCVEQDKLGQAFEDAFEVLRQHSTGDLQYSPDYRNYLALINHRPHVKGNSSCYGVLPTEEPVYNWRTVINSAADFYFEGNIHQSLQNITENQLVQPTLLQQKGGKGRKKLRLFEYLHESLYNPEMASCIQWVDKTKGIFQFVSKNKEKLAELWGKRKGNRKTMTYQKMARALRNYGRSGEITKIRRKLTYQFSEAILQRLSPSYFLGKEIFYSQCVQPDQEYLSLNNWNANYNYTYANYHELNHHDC
Summary of the method: as §1

[9] = molecular target: ELF4 (Homo sapiens, UniProt Q99607 1-663)
Summary of the method: as §1

[10] = molecular target: ETV1 (Homo sapiens, UniProt P50549 1-477)
Summary of the method: as §1

[11] = molecular target: T7, ERF (Homo sapiens, UniProt P50548 1-548)
T7 sequence: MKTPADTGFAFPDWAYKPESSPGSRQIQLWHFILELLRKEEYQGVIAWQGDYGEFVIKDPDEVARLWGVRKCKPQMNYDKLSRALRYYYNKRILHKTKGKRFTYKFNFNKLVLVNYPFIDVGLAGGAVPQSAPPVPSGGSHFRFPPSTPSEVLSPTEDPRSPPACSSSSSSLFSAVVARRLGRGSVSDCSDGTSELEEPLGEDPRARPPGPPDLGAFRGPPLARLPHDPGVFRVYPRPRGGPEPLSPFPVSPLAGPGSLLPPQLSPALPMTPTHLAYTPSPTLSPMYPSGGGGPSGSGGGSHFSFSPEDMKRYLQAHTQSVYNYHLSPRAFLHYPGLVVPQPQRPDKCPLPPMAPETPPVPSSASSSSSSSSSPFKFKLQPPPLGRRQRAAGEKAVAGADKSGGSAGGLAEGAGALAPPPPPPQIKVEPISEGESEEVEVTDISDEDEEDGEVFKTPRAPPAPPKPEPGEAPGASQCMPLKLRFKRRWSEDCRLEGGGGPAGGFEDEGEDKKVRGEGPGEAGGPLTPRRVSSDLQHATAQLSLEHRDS
Summary of the method: as §1

[12] = molecular target: T8, ETV3L (Homo sapiens, UniProt Q6ZN32 1-361)
T8 sequence: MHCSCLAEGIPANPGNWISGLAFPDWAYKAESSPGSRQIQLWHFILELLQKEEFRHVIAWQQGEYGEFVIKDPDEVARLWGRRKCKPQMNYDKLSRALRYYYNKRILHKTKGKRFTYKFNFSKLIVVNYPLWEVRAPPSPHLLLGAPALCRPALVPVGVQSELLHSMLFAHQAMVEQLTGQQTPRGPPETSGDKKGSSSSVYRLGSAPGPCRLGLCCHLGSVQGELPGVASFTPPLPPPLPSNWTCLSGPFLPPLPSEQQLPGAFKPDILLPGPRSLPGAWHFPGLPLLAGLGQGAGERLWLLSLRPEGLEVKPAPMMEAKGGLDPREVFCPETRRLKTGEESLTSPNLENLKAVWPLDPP
Summary of the method: as §1

[13] = molecular target: T9, ETS2 (Homo sapiens, UniProt P15036 1-469)
T9 sequence: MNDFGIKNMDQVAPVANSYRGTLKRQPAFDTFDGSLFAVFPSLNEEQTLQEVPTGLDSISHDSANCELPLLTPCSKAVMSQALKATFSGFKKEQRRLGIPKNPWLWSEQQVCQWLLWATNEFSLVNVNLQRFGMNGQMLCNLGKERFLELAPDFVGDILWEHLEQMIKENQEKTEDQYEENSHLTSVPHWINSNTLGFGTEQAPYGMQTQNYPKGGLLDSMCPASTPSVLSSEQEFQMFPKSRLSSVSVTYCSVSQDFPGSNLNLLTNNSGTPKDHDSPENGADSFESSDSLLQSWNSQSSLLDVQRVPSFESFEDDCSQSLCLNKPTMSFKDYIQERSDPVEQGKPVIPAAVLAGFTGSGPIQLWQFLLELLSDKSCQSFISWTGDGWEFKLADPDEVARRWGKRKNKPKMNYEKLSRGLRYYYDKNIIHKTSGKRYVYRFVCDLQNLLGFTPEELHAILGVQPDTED
Summary of the method: as §1

[14] = molecular target: T10, ELF5 (Homo sapiens, UniProt Q9UKW6-2 1-255)
T10 sequence: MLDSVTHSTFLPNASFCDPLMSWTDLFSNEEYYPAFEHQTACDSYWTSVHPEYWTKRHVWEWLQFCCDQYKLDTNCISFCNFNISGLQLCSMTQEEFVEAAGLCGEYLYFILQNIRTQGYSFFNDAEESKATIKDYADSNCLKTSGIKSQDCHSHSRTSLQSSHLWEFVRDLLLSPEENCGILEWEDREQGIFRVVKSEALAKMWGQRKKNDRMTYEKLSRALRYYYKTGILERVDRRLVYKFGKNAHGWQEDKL
Summary of the method: as §1

[15] = molecular target: T11, ETV3 (Homo sapiens, UniProt P41162-2 1-143)
T11 sequence: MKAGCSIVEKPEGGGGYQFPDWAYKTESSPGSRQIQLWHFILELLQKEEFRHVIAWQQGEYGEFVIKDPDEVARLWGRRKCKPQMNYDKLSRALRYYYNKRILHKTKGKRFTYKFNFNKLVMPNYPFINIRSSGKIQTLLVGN
Summary of the method: as §1

[16] = molecular target: ETV6 (Homo sapiens, UniProt P41212 1-452)
Summary of the method: as §1

[17] = molecular target: T12, ERG (Homo sapiens, UniProt P11308 1-479)
T12 sequence: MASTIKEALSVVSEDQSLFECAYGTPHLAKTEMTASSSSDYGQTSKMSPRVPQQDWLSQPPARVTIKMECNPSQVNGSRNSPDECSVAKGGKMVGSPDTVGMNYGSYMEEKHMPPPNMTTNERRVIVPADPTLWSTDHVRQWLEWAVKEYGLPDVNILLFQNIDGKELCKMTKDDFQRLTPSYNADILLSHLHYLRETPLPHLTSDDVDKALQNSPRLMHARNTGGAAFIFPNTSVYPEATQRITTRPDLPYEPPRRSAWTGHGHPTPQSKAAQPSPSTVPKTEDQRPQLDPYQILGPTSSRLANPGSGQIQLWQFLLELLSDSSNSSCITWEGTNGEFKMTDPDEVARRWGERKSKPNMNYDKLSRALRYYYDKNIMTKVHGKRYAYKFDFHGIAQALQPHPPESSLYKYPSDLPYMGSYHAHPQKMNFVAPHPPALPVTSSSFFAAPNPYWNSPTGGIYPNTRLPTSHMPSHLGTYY
Summary of the method: as §1

[18] = molecular target: SPI1 (Homo sapiens, UniProt P17947 1-270)
Summary of the method: as §1

[19] = molecular target: SPIB (Homo sapiens, UniProt Q01892 1-262)
Summary of the method: as §1

Sequence of ETV1 (P50549 whole entry): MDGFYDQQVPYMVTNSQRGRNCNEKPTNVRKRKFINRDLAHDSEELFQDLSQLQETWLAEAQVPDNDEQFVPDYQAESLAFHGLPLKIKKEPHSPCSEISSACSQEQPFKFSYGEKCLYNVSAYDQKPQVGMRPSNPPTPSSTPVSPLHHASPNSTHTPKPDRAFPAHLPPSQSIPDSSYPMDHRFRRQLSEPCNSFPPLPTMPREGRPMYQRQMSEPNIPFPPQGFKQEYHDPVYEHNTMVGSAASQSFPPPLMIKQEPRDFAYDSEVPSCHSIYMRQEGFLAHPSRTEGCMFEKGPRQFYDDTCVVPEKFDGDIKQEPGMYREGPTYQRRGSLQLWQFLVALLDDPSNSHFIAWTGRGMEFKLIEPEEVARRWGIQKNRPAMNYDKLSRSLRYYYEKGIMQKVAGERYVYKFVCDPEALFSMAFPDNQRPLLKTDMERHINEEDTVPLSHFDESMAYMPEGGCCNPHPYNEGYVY
Sequence of ETV6 (P41212 whole entry): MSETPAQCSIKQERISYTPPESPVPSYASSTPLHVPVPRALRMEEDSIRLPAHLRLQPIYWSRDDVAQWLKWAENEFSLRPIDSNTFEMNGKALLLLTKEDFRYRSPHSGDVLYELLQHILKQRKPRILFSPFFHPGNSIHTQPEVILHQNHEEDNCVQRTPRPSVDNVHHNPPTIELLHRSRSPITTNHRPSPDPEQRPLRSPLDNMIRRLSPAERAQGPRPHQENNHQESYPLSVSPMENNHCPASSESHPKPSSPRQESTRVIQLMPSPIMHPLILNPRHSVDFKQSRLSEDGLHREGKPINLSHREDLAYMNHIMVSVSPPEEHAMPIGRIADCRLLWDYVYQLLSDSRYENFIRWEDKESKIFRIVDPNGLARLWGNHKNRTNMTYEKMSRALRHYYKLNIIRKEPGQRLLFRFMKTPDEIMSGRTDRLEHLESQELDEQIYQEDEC
Sequence of ELF4 (Q99607 whole entry): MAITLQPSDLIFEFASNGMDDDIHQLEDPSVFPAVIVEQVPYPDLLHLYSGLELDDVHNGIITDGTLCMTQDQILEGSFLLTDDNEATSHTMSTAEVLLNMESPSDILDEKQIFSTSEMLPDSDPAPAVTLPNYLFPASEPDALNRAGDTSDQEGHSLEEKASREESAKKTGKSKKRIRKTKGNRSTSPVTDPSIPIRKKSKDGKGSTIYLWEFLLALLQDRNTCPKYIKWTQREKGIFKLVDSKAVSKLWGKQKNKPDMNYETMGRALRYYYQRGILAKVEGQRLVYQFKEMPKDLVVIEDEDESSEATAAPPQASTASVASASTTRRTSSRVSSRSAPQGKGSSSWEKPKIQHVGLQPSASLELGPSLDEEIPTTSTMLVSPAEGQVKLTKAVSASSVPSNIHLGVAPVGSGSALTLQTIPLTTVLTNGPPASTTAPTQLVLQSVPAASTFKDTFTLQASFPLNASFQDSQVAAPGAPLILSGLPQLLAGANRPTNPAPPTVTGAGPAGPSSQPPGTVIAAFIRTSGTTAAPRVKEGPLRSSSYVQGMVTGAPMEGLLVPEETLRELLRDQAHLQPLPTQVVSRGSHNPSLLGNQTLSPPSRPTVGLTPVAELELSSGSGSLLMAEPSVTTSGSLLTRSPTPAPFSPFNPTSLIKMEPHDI
Sequence of ETV5 (P41161 whole entry): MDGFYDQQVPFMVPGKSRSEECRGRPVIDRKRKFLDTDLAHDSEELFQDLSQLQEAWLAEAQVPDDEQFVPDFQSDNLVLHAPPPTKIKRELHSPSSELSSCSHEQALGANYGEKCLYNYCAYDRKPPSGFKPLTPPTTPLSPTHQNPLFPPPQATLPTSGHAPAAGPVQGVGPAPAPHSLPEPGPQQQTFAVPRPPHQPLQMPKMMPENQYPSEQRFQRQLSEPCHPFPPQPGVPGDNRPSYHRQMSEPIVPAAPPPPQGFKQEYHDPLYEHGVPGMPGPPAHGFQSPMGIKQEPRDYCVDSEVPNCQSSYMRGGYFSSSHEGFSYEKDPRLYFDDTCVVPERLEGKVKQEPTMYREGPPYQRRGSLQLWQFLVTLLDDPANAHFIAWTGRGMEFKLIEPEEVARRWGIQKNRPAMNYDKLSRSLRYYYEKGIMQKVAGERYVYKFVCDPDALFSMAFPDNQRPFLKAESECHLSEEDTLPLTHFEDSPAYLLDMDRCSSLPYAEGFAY
Sequence of SPIB (Q01892 whole entry): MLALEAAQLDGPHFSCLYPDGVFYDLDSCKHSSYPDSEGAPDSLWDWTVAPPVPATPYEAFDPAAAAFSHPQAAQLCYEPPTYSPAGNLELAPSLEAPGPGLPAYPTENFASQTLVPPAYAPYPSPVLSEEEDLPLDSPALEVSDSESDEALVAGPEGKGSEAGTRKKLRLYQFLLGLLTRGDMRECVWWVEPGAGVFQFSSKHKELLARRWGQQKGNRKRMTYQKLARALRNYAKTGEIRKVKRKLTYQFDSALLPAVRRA
Sequence of ELF1 (P32519 whole entry): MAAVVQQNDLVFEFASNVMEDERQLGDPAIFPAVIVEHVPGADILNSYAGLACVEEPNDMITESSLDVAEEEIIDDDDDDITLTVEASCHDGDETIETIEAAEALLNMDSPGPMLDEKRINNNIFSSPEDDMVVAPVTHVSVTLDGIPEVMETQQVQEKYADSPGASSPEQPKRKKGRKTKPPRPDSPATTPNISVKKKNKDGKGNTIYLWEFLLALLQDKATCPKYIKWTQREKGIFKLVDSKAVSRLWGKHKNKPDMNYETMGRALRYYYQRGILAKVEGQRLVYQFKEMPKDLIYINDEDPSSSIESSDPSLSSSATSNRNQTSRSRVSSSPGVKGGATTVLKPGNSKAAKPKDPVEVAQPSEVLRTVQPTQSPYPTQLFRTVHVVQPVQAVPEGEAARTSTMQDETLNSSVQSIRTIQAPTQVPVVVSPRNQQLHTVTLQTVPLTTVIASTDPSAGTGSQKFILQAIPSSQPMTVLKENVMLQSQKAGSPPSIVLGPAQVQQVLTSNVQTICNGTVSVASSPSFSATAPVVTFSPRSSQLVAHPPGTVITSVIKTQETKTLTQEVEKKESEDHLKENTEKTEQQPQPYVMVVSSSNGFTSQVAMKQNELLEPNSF

With AAGGCA the binding signal [1] was 1.02 fold enrichment (6-mer frequency, TF over GST control), the binding signal [2] was 1.05 fold enrichment (6-mer frequency, TF over GST control) and the binding signal [3] was 1.03 fold enrichment (6-mer frequency, TF over GST control). For the same sequence, the binding signal [4] was 1 fold enrichment (6-mer frequency, TF over GST control), the binding signal [5] was 1.09 fold enrichment (6-mer frequency, TF over GST control) and the binding signal [6] was 1.07 fold enrichment (6-mer frequency, TF over GST control). The binding signal [7] was 1 fold enrichment (6-mer frequency, TF over GST control), the binding signal [8] was 1.01 fold enrichment (6-mer frequency, TF over GST control) and the binding signal [9] was 1.03 fold enrichment (6-mer frequency, TF over GST control). For the same sequence, the binding signal [10] was 1.1 fold enrichment (6-mer frequency, TF over GST control), the binding signal [11] was 1.04 fold enrichment (6-mer frequency, TF over GST control) and the binding signal [12] was 1.04 fold enrichment (6-mer frequency, TF over GST control). For the same sequence, the binding signal [13] was 1.08 fold enrichment (6-mer frequency, TF over GST control), the binding signal [14] was 1.05 fold enrichment (6-mer frequency, TF over GST control) and the binding signal [15] was 1.07 fold enrichment (6-mer frequency, TF over GST control). The binding signal [16] was 1.03 fold enrichment (6-mer frequency, TF over GST control).
In the case of TGGTCA, the binding signal [1] is reported as 1.11 fold enrichment (6-mer frequency, TF over GST control), the binding signal [2] is reported as 1 fold enrichment (6-mer frequency, TF over GST control) and the binding signal [3] is reported as 1.17 fold enrichment (6-mer frequency, TF over GST control). For the same sequence, the binding signal [17] was 1.06 fold enrichment (6-mer frequency, TF over GST control), the binding signal [5] was 1.01 fold enrichment (6-mer frequency, TF over GST control) and the binding signal [18] was 1.05 fold enrichment (6-mer frequency, TF over GST control). For the same sequence, the binding signal [19] was 1.07 fold enrichment (6-mer frequency, TF over GST control), the binding signal [7] was 1.02 fold enrichment (6-mer frequency, TF over GST control) and the binding signal [8] was 1.07 fold enrichment (6-mer frequency, TF over GST control). For the same sequence, the binding signal [9] was 1.06 fold enrichment (6-mer frequency, TF over GST control), the binding signal [10] was 1.02 fold enrichment (6-mer frequency, TF over GST control) and the binding signal [12] was 1.1 fold enrichment (6-mer frequency, TF over GST control). The binding signal [13] was 1.13 fold enrichment (6-mer frequency, TF over GST control), the binding signal [15] was 1.01 fold enrichment (6-mer frequency, TF over GST control) and the binding signal [16] was 1.04 fold enrichment (6-mer frequency, TF over GST control).

Source: article PMC7862700, “An all-to-all approach to the identification of sequence-specific readers for epigenetic DNA modifications on cytosine”
